Test results published in ChEMBL document CHEMBL4513216, “Probing the Open Global Health Chemical Diversity Library for Multistage-Active Starting Points for Next-Generation Antimalarials” (ACS Infect Dis, 2020).
The campaign covered roughly 65,000 compounds. About 2,100 (3.2%) showed an effect of 50% or more. The median lay at about -52%. For the sample, strong results were picked, then their nearest neighbours and some compounds at random.

Each molecule was assayed on Plasmodium falciparum (assay: Screen against P. falciparum Asexual Blood Stage (ABS), at 5uM). Settings: tested at 5 uM.
Type: functional, Dd2
CCc1nc(CC(=O)N2CCCC2CN2CCCC2)cs1 (stereo not drawn) showed an INHIBITION of -48.9%. O=C(c1ccnc(-n2cnnc2)c1)N1CCCC2(CCNC2)C1 (stereo not drawn) showed an INHIBITION of -120%. CO[C@H]1CN(CC2CC2)[C@@H]2CCCO[C@H]12 showed an INHIBITION of 7.3%. For COc1ccc(-c2ccccc2CCN)c(OC)c1, the INHIBITION was 81.6%. For C1=C(c2c[nH]c3ncccc23)CCN(Cc2nnc(C3CC3)o2)C1, the INHIBITION was -48.5%. For COc1ccc(CC(=O)N2CCN(Cc3ccco3)C[C@@H]2C)cc1, the INHIBITION was -22.3%. With c1coc(CN2CC[C@@H]3O[C@@H](COCc4ccncc4)CC[C@@H]32)c1 the INHIBITION was -70.4%. In the case of Cc1ccc(CCN[C@@H]2c3ccccc3C3(CCNCC3)[C@H]2O)s1, the INHIBITION was 87.1%. Work on CN1CCc2c(C#N)c(NCCc3ccccc3)n3cnnc3c2C1 yielded an INHIBITION of 70.9%. In the case of Cc1cc(CNC2(c3ccccc3)CCCCC2)no1, the INHIBITION was 44.9%. CN(Cc1ccccc1)c1ncccc1CNC1CCC1 showed an INHIBITION of 71.1%. O=C(C1CC1)N1CCC2(CC1)OCCO2 showed an INHIBITION of -77.4%. O=C(NC[C@H]1C[C@@H]2CCN1C[C@@H]2CN1CCCC1)c1ccco1 was tested, and the INHIBITION was -62.4%. COCCN(CC1CC1)c1nc(CCN)nc2sc(C)c(C)c12 gave an INHIBITION of 77.5%. Molecule Cc1cn2nc(N3CCCC3CC(C)(C)C)sc2n1 (stereo not drawn) has an INHIBITION of 71.6%. CNC(=O)CN1CCC12CCN(C(=O)Cc1ccccc1)C2 (stereo not drawn) gave an INHIBITION of -6.6%. Molecule O=C(Nc1ccccc1)[C@H]1CN2CCC1C[C@@H]2Cn1cc(CO)nn1 (stereo partly drawn) has an INHIBITION of -50.4%. For O=C(Cc1ccc(F)cc1)N1C[C@H]2CCN[C@H]2C1, the INHIBITION was 7.59%. In the case of COc1ccc(CC(=O)N2CCN(Cc3ccco3)C[C@@H]2C)cc1OC, the INHIBITION was -135%. Work on CCS(=O)(=O)NC[C@]12COC[C@H]1CN(Cc1cccnc1)C2 yielded an INHIBITION of -97.3%. In the case of COCCN1CCO[C@H]2CN(C(=O)c3ccncc3F)C[C@H]21, the INHIBITION was -230%. Molecule Cc1ccc2c(c1)CCC21CCN(CCO)CC1 has an INHIBITION of 15.4%. In the case of CCC1CN(CC(=O)NCCN(CC)CC)c2ccccc2S1 (stereo not drawn), the INHIBITION was 76.7%. COCCN(CCOC)C(=O)c1cn(C(C)(C)C)c2ncccc12 showed an INHIBITION of -81.6%. NC(=O)CN1CCC(Nc2ccnc3ccc(Cl)cc23)CC1 showed an INHIBITION of 94.4%. Molecule COc1ccccc1C1(CNCc2cccc(O)c2)CCOCC1 has an INHIBITION of 82.8%. With c1csc(CN2CC[C@H]3C[C@H](c4ccncn4)O[C@@H]3C2)c1 the INHIBITION was -71.5%. In the case of CCOCCN(C)C(=O)Nc1cccc2c1CCN(CC)C2, the INHIBITION was -88.7%.
